Records with an inconclusive call do not appear. The source made the active and inactive calls. Calls come from the whole dose curve; as a rule, active = well fitted curve in the direction sought with a large enough effect; inconclusive = small, poorly fitted or top-dose-only effect, or another doubt; inactive = no such curve, though single readings can be large; an effect the other way counts as inactive or inconclusive.
Legend:
[1] = target: Rap guanine nucleotide exchange factor 3 (Homo sapiens) (UniProt O95398); test: Confirmatory qHTS for agonist of cAMP-regulated guanine nucleotide exchange factor 3 (EPAC1) (AID 1645881);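 note: EPAC1 catalysed release of BODIPY-GDP from Rap1B seen as fluorescence loss; 100% = effect of cAMP agonist control; nearly all actives have a fitted effect of over 75% in size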
[2] = target: Rap guanine nucleotide exchange factor 4 (Homo sapiens) (UniProt Q8WZA2); test: Confirmatory qHTS for agonist of cAMP-regulated guanine nucleotide exchange factor 4 (EPAC2) (AID 1645884);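 note: nucleotide exchange releases bodipy-GDP from Rap1 and this lowers its fluorescence; % is set by controls: 0 for no effect and ±100 for the full control effect; nearly all actives have a fitted effect of over 65% in size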
[3] = target: Rap guanine nucleotide exchange factor 4 (Homo sapiens) (UniProt Q8WZA2); test: Confirmatory qHTS for antagonist of cAMP-regulated guanine nucleotide exchange factor 4 (EPAC2) (AID 1645885); note: nearly all actives have a fitted effect of over 25% in size; note: potency is the fitted concentration of half-maximal effect; for activity change, negative = inhibition: % is set by controls: 0 for no effect and ±100 for the full control effect
[4] = target: Rap guanine nucleotide exchange factor 3 (Homo sapiens) (UniProt O95398); test: Counterscreen qHTS for antagonist of cAMP-regulated guanine nucleotide exchange factor 3 (EPAC1) (AID 1645888); note: potency is the fitted concentration of half-maximal effect;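 for activity change, negative = inhibition: fluorescence loss as bound BODIPY-GDP is released from Rap1B; % of control where 0% means no effect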
How it was run: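 Rap1B–BODIPY-GDP (250 nM) with 50 uM GDP; compounds pin-transferred to 9.74 nM–152 uM final (activator) or from 7.32 nM upwards (inhibitor). Fluorescence Ex/Em 480/540 nm read at 5 and 30 min, then after adding cAMP or buffer, at room temperature.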

Sequence of Rap guanine nucleotide exchange factor 4 (Homo sapiens) (Q8WZA2 whole entry, looked up): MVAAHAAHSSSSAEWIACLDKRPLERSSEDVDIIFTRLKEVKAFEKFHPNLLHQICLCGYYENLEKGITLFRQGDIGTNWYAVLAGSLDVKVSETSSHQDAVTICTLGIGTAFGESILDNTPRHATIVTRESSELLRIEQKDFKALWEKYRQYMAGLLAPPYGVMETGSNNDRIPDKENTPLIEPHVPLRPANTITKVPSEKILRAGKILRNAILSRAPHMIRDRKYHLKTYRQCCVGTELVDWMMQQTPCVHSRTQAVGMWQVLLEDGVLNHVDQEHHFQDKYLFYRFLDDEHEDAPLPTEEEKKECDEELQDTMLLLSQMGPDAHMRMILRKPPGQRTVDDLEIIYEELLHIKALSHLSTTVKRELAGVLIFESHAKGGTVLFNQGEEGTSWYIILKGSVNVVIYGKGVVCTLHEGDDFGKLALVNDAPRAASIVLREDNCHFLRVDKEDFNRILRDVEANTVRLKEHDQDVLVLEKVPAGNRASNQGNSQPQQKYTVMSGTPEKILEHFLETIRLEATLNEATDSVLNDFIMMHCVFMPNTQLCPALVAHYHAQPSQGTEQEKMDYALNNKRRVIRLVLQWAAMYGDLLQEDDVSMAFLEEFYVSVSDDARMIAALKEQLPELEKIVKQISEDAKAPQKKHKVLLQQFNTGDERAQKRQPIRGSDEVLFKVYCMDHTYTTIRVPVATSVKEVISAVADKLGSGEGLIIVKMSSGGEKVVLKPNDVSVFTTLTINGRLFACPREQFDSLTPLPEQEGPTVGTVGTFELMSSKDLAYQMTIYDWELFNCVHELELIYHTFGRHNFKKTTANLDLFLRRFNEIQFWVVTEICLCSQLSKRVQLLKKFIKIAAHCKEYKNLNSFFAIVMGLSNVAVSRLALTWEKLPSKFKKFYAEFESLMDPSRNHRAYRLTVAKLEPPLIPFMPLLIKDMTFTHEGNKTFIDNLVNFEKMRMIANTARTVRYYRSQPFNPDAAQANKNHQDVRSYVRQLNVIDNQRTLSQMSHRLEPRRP
Sequence of Rap guanine nucleotide exchange factor 3 (Homo sapiens) (O95398 whole entry, looked up): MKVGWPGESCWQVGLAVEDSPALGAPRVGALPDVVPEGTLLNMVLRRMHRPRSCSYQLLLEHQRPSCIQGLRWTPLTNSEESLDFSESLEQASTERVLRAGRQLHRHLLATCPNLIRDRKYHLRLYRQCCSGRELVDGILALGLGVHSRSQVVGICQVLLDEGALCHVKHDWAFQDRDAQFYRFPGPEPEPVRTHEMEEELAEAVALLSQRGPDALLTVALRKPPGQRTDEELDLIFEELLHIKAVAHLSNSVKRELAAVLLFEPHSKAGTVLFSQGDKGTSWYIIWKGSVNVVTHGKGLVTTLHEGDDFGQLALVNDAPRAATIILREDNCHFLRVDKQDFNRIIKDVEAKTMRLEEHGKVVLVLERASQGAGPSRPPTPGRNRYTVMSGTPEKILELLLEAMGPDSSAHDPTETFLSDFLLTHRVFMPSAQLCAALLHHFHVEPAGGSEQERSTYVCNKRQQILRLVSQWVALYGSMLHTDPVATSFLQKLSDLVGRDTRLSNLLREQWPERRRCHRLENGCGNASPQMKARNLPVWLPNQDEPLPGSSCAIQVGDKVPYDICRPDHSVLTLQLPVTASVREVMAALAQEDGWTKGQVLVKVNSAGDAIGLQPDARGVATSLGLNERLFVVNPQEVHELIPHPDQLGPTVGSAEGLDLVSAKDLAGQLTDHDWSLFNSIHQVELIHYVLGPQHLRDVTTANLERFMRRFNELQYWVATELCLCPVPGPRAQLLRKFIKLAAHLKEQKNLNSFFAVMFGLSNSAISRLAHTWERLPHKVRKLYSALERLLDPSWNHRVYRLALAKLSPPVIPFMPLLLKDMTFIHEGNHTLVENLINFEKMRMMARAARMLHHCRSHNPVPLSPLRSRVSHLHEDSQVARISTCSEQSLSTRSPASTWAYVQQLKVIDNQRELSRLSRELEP

COc1ccc(Cl)cc1NC(=O)c1c(NCc2ccc(C)o2)sc2c1CCCCC2
inactive: Potency [1] | Potency [2] | Potency [3] | Potency [4]

O=C1NC(=O)C(=Cc2ccccc2[N+](=O)[O-])S1
inactive: Potency [1] | activation [2] 5.36% [at 17.1 µM, percent relative to cAMP agonist control] | Potency [3] | activity change, negative = inhibition [4] 0.254% [at 30.8 µM]

CCOc1ccccc1NC(=O)CN1C(=O)COc2ccc(S(=O)(=O)NC3CCCC3)cc21
inactive: Potency [1] | Potency [2] | outcome [3] inactive [at 12.7 µM] | Potency [4]

CC(C)CC(NS(=O)(=O)OCC(Cl)(Cl)Cl)c1ccccc1 (stereo not given)
inactive: Potency [1] | activation [2] 5.17% [at 17.1 µM, percent relative to cAMP agonist control] | Potency [3] | activity change, negative = inhibition [4] -22.9% [at 30.8 µM]

CC(C)Cc1ccc(CN2C(C(C)C)C(=O)N(Cc3cn(CCC4OCCO4)nn3)CCS2(=O)=O)cc1 (stereo not given)
inactive: Potency [1] | activation [2] 4.64% [at 17.1 µM, percent relative to cAMP agonist control] | Potency [3] | activity change, negative = inhibition [4] -13.5% [at 30.8 µM]

N#CCC(=O)N/N=C/c1coc2ccccc2c1=O
inactive: Potency [1] | Potency [2] | Potency [3] | Potency [4]

CCOC(=O)c1cc2c(=O)n3ccccc3nc2n(Cc2ccco2)c1=NC(=O)c1c(F)cccc1Cl
inactive: Potency [1] | Potency [2] | Potency [3] | Potency [4]

CC(C)(C)n1nc(Cc2cccc3ccccc23)c(C#N)c1N
inactive: Potency [1] | Potency [2] | Potency [3] | Potency [4]

Cc1ccc(-n2nc3ccc(NC(=O)/C=C/c4ccco4)cc3n2)cc1C
inactive: Potency [1] | Potency [2] | Potency [3] | Potency [4]

N=C1/C(=C\c2ccc(-c3cccc(Cl)c3)o2)C(=O)N=C2SC=C(c3ccccc3)N12
inactive: Potency [1] | Potency [2] | Potency [3] | Potency [4]

CC(C)C1COC(c2cccn2Cc2ccccc2Cl)=N1 (stereo not given)
inactive: Potency [1] | activation [2] 14.2% [at 17.1 µM, percent relative to cAMP agonist control] | Potency [3] | activity change, negative = inhibition [4] -4.02% [at 30.8 µM]

ON=C(c1ccccc1)c1ccc2c3c(cccc13)CC2
inactive: Potency [1] | Potency [2] | Potency [3] | Potency [4]

COc1ccc(OC)c(Nc2cc3ccccc3c(=O)[nH]2)c1
inactive: Potency [1] | Potency [2] | Potency [3] | Potency [4]

C/C(=N\Nc1nc2ccccc2[nH]1)c1cc2ccccc2o1
inactive: Potency [1] | activation [2] 1.22% [at 17.1 µM, percent relative to cAMP agonist control] | Potency [3] | activity change, negative = inhibition [4] -0.654% [at 30.8 µM]

S=c1[nH]nc(-c2cc(-c3ccccc3)n[nH]2)n1/N=C/c1cccc(Cl)c1
inactive: Potency [1] | Potency [2] | Potency [3] | Potency [4]

CS(=O)(=O)c1ccc(C(=O)NCCN2C(=O)S/C(=C\c3cccnc3)C2=O)cc1[N+](=O)[O-]
inactive: Potency [1] | activation [2] 1.36% [at 17.1 µM, percent relative to cAMP agonist control] | Potency [3] | activity change, negative = inhibition [4] -27.7% [at 30.8 µM]

CCOc1cc(CNCCSc2nnnn2C)ccc1OCc1ccc(Cl)cc1Cl
inactive: Potency [1] | Potency [2]
active: Potency [3] 4.26 µM | Potency [4] 63.1 µM

O=C(/C=C/c1ccccc1Cl)c1ccc(O)cc1
inactive: Potency [1] | activation [2] 13.2% [at 17.1 µM, percent relative to cAMP agonist control] | Potency [3] | activity change, negative = inhibition [4] 8.95% [at 30.8 µM]

Oc1ccc(NCc2ccccc2OCc2ccccc2F)cc1
inactive: Potency [1] | Potency [2] | Potency [3] | Potency [4]

Cc1ccc(CNc2nc(NCc3ccccc3)nc3ccsc23)c(C)c1
inactive: Potency [1] | Potency [2] | Potency [3] | Potency [4]

— PubChem BioAssay (NCATS)
